In the library only some 3.8% were active in any assay of this set; here they are far more common.
tim23-1 inh = growth inhibitors of tim23-1 mutant yeast | inhibition, % at 20 µM | AID 463212 | S. cerevisiae tim23-1 growth, BacTiter-Glo luminescence, 24 h | actives 1.3% (n = 330,000);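 active = growth inhibition of the mutant yeast at or above 50%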;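 note: temperature-sensitive mutant grown at 25 °C; plate controls were DMSO-treated mutant yeast for no effect and medium wells lacking yeast for full effect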
NALP3 yeast inh = inhibitors of NALP3 inflammasome in yeast. Yeast reconstituted NLRP3/ASC/caspase-1, beta-gal luminescence, 24 h. inhibition, % at 10 µM. actives 0.39% (n = 330,000). AID 2825;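 active = inhibition of 50% or more; inactive = inhibition below 50%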;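 note: plate controls were induced DMSO wells for no effect and uninduced yeast grown without galactose for full effect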
TIM10 inh = growth inhibitors of TIM10 yeast strain. S. cerevisiae TIM10 strain growth, BacTiter-Glo luminescence, 24 h. inhibition, % at 10 µM. actives 1.4% (n = 330,000);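 active = inhibition of 40% or more at the single tested concentration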;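 note: wild-type TIM10 isogenic control strain grown at permissive 25 °C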
Yeast superoxide = caloric restriction mimetics inhibiting age-related superoxide in yeast | S. cerevisiae aged cells, superoxide DHE fluorescence; active compounds read low | superoxide response (% of plate mean), % at 10 µM | actives 0.18% (n = 330,000);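 active = superoxide response under a set limit, about three screen SD below normal, cut at about 65% in these data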;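 note: yeast aged for seven days with compound at 30 °C before DHE staining; 100% = average MFI of all compound-treated wells on the plate with controls excluded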
tim10-1 inh = growth inhibitors of tim10-1 mutant yeast. S. cerevisiae tim10-1 ts strain growth, BacTiter-Glo, 24 h. inhibition, % at 20 µM. actives 2.2% (n = 330,000);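 active = inhibition of at least 40%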;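 note: mutant grown at 25 °C; 0% = DMSO wells with yeast and 100% = wells holding no yeast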
TIM10 conf = TIM10 yeast growth inhibition, confirmed. shares compounds with TIM10 inh. S. cerevisiae tim10 strain growth, BacTiter-Glo luminescence, 24 h. actives 63% (n = 4,600). inhibition, % at 10 µM;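 active = inhibition of yeast growth at or above a set limit in either of two replicates at 10 µM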;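 note: this counterscreen used the strain with wild-type TIM10; 0% = yeast with DMSO and 100% = medium wells lacking yeast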
tim23-1 confirm = tim23-1 yeast growth inhibition, confirmed | actives 83% (n = 4,400) | shares compounds with tim23-1 inh | S. cerevisiae tim23-1 growth, BacTiter-Glo luminescence, 24 h | inhibition, % at 20 µM;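 active = inhibition above about 39% in either of two replicate wells at 20 µM, limit read from the data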;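 note: temperature-sensitive tim23-1 mutant grown at 25 °C; 0% = DMSO wells with yeast and 100% = medium wells without yeast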
Active calls of the source: *; . = no result given.

SMILES	tim23-1 inh	NALP3 yeast inh	TIM10 inh	Yeast superoxide	tim10-1 inh	tim23-1 confirm	others
CCCCCc1nc2c(c(=O)c3ccccc3n2C)c(=O)n1C1CCCCCC1	70*	36	0	111	-40	-34
CC1CCCC(C)N1/N=C/c1c[nH]c2ccc(Br)cc12 (stereo unspecified)	11	5	42*	99	34	.	TIM10 conf=-38
O=S(=O)(NC1CCCCCCC1)OCC(Cl)(Cl)Cl	50*	40	26	98	27	59*
Cc1ccc2c(c1)C1CN(C)CCC1N2C(=O)/C(C#N)=C/c1ccc2c(c1)OCO2 (stereo unspecified)	28	12	17	109	23	.
CC1(C)OC(c2ccccc2)=C/C(=C/C=C2C(=O)NC(=S)NC2=O)O1	57*	15	21	111	25	63*
Cc1ccc(-c2cc(-c3ccc(C)cc3)[n+](-c3ccc(C(=O)[O-])cc3)c(-c3ccc(C)cc3)c2)cc1	-1	12	-4	94	12	.
CCN(CC)C(=O)c1ccc(NC(=O)CCCSc2ccccc2)cc1	16	10	-37	98	6	.
CN1CCc2cc3c(c4c2C1Cc1ccccc1-4)OCO3 (stereo unspecified)	67*	39	28	109	33	67*
CCOC(=O)c1sc(/N=C/c2c(O)n(-c3cccc(C)c3)c(=O)[nH]c2=O)c(C#N)c1C	14	18	-19	98	14	.
O=c1c2ccccc2nc(/C=C/c2ccccc2)n1-c1ccccc1O	51*	16	18	101	25	44*
Cc1ccc(-c2nn(Cc3ccccc3)cc2C=O)cc1C	53*	23	52*	90	31	58*	TIM10 conf=55*
COc1cc(-n2c(=S)[nH]c3ccccc3c2=O)c(Cl)cc1Cl	52*	19	23	119	25	38
Cc1ccc(-c2nn(Cc3ccccc3)cc2C=O)cc1	57*	29	27	94	18	55*
Cn1c(=O)cc(OCCCC(=O)N2CCC3(CC2)OCCO3)c2ccccc21	6	10	8	109	4	.
COc1cc(C=C2C(=O)NC(=O)NC2=O)ccc1O	0	0	94*	89	4	.	TIM10 conf=-4
Cc1ccccc1-n1c(/C=C/c2ccccn2)nc2ccccc2c1=O	52*	18	7	88	34	43*
ClCCN1CCN(c2ccnc3cc(Cl)ccc23)CC1	-20	21	-5	109	-16	.
COP(=O)(OC)/C(C=O)=N/Nc1ccc([N+](=O)[O-])cc1	52*	16	10	85	9	50*
Cc1nc2ccccc2c(=O)n1/N=C/c1cc(Br)cc(Br)c1O	83*	12	73*	90	39	89*	TIM10 conf=25
CN(C)CC1CCCCC1OC(=O)Cc1ccc(Cl)c([N+](=O)[O-])c1 (stereo unspecified)	3	5	4	84	-4	.
c1ccc(-c2cc(-c3ccccc3)[n+](-c3ccccc3)c(-c3ccccc3)c2)cc1	20	14	24	88	22	.
CCNC(=S)NCCC1=c2ccccc2=N/C1=C\c1c(O)n(C)c(=O)n(C)c1=O	17	-3	6	96	20	.
O=C(OCC(=O)c1ccc([N+](=O)[O-])cc1)/C(=C/c1ccc(Cl)cc1)NC(=O)c1ccccc1	31	2	45*	117	35	.	TIM10 conf=23
O=c1c2ccccc2nc(/C=C/c2ccc(O)cc2)n1-c1ccccc1O	31	-1	4	93	14	.
CC(C)(C)N(NC(=O)c1ccccc1)C(=O)c1ccccc1	-10	4	40*	83	-3	.	TIM10 conf=-3
SMILES	tim23-1 inh	NALP3 yeast inh	TIM10 inh	Yeast superoxide	tim10-1 inh	tim23-1 confirm	others
O=S(=O)(NC1CCCC1)OCC(Cl)(Cl)Cl	29	0	9	99	7	.
O=c1c2ccccc2nc(/C=C/c2ccc([N+](=O)[O-])o2)n1-c1ccc(O)cc1	-4	18	0	.	-4	.
CCOc1ccc(NC(=O)N2C[C@H]3C[C@@H](C2)c2cccc(=O)n2C3)cc1	15	12	-4	113	11	.
O=c1c2ccccc2nc(-c2ccccc2Cl)n1-c1ccc(O)cc1	10	18	-7	97	14	.
CCC(C)NC(=O)c1c(N)n(CCCOC)c2nc3ccccc3nc12 (stereo unspecified)	53*	11	25	114	39	48*
Cc1ccc(-c2cc(-c3ccccc3)cc(-c3ccccc3)[n+]2-c2ccccc2)cc1	21	30	41*	95	24	.	TIM10 conf=35*
CC(=O)CC(=O)C1C(=O)N(C)C(=O)N(C)C1=O	-4	-9	-20	103	-16	.
O=c1[nH]c(=S)n(CCC2=CCCCC2)c(O)c1/C=N/N1CCOCC1	52*	11	36	126	37	37*
CCOC(C(=O)OCCCN(CC)CC)(c1ccccc1)c1ccccc1	5	23	-1	100	7	.
O=C1N[C@H](Cc2ccccc2)C(=O)N2[C@@H]3[C@H](C[C@@H]12)c1ccccc1N3OOSc1ccccc1	24	13	41*	97	31	.	TIM10 conf=25
C=C1[C@@H](OC(C)=O)[C@]23C[C@@H]1[C@@H](OC(C)=O)CC2[C@]12C4C[C@H]3[C@H]1N(CC)C[C@]4(C)CC[C@@H]2O (stereo partly specified)	3	20	-6	94	-15	.

Screening data (PubChem BioAssay)
